Source: PubChem BioAssay (several laboratories)
Jurkat NFkB inh: inhibitors of induced NF-kB luciferase reporter, primary screen, TCR NF-kB activation inhibitor project, cell-based, luminescence, uHTS | Jurkat, PMA/ionomycin-induced NF-kB luciferase reporter | inhibition, % at 4 µM | actives 0.53% (n = 330,000); in the data active = inhibition above about 50%
Gli-Sufu antag: Gli-Sufu pathway antagonists, primary screen, luciferase luminescence, Sufu-KO-LIGHT cells, uHTS | actives 0.74% (n = 340,000) | Sufu-KO-LIGHT fibroblasts, Gli luciferase reporter luminescence | inhibition, % at 5 µM;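 active = inhibition above about 55%, limit read from the data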
697 NFkB inh: inhibitors of PMA/ionomycin-induced NF-kB reporter, 697 cells, primary screen, B-cell NF-kB inhibitor project, cell-based, luminescence, uHTS. inhibition, % at 4 µM. 697 B-cell NF-kB luciferase reporter, 16 h. actives 0.33% (n = 330,000); in the data active = inhibition above about 35%
Shn3 3UTR inh: reduction of Shn3 3'UTR firefly luciferase signal, primary screen, Schnurri-3 inhibitor project, cell-based, Clone20 osteoblasts, set 2; Clone20 osteoblast Shn3 3'UTR firefly luciferase, 24 h; inhibition, % at 12.5 µM; actives 0.52% (n = 360,000); AID 588674, 2011;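 active = mean inhibition of at least 75% with every replicate also reaching 75%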
Mdm2 MdmX PPI: inhibitors of human Mdm2-MdmX association, primary screen, cell-based, luminescence, split luciferase, SaOS-2, uHTS; SaOS-2 split-luciferase Mdm2/MdmX complementation; inhibition, % at 8 µM; Protein Mdm4 (Homo sapiens) + E3 ubiquitin-protein ligase Mdm2 (Homo sapiens), …; actives 3% (n = 330,000);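 active = inhibition of at least 50% at 8 µM in the primary screen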
Target sequence (O15151 whole entry, looked up): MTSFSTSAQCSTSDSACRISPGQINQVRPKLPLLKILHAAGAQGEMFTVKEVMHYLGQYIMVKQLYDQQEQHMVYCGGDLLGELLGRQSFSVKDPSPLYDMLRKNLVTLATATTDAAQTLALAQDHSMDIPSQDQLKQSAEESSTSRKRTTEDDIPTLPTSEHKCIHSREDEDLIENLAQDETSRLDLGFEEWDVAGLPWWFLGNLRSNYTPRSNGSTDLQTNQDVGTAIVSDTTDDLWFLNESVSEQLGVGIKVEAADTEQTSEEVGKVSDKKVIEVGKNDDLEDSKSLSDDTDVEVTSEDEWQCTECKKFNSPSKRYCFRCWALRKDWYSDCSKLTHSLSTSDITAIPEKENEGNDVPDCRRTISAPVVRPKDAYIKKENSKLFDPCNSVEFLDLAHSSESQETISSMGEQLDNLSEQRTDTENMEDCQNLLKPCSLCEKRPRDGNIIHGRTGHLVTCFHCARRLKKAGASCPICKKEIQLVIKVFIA
Target sequence (Q00987 whole entry, looked up): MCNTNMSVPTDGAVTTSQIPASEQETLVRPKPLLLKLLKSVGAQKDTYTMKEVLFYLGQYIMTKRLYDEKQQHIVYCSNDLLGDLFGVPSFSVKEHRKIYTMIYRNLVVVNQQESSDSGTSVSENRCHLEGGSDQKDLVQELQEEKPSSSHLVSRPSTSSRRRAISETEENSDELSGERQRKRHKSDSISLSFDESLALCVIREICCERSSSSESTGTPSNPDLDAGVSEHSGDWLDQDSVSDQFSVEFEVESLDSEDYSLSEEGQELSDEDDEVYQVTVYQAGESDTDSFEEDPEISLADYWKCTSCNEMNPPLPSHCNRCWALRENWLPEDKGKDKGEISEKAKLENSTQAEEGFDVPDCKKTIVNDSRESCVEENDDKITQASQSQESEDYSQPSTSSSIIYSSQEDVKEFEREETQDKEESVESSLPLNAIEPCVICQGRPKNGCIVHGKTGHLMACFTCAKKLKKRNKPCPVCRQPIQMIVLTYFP
Mdm2-MdmX conf: Mdm2-MdmX complex disruptors, retested hits, confirmation, luminescence, single concentration; AID 489028, 2010; shares compounds with Mdm2 MdmX PPI; inhibition, % at 8 µM; actives 55% (n = 10,000); Mdm2-MdmX binding, luminescent assay; in the data active = inhibition above about 40%
Full FLuc ctr: full-length luciferase signal inhibition, confirmation, counter-screen for Mdm2/MdmX interaction inhibitor project, cell-based, single concentration, SaOS-2 | inhibition, % at 8 µM | actives 77% (n = 6,200) | shares compounds with Mdm2 MdmX PPI | SaOS-2 full-length luciferase counterscreen, luminescence;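 active = mean inhibition at 8 µM reaching about 37%, which flags the compound as non-specific, limit read from the data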;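 note: p53-null SaOS-2 cells with luciferase driven by a doxycycline-inducible promoter; compound on cells about two nights before reading with doxycycline added after day one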
A number is an active result; . = inactive; / = no result shown. The list is not random: actives were taken first. Their share in the collection is about 3.8%.

SMILES	Jurkat NFkB inh	Gli-Sufu antag	697 NFkB inh	Shn3 3UTR inh	Mdm2 MdmX PPI	Mdm2-MdmX conf	Full FLuc ctr
N#C/C(=N\Nc1ccc(Cl)c(Cl)c1)C(=O)C1CC1	.	.	.	.	58.4	72.4	46.8
Cc1cccc2cc(C#N)c(N3CCN(C)CC3)nc12	.	.	.	.	54	.	/
COc1ccc(C(=O)CSc2nnc(-c3ccc(C)cc3)o2)cc1	.	.	.	.	.	/	/
CC(C)(C)OC(=O)[C@H](Cc1ccccc1)NC(=O)c1[nH]cnc1C(=O)Nc1ccc(Cl)cc1	.	.	.	.	50.9	.	/
Oc1ccc(Cl)cc1-c1cc(-c2cccc(Br)c2)n[nH]1	.	.	.	.	62	.	/
COc1ccc(/C=C/C(=O)N(C)c2ccccc2C(=O)O)cc1	.	.	.	.	.	/	/
CCCNC(=O)c1ccc2c(=O)c(O)c(-c3ccc(C)cc3)[nH]c2c1	.	.	.	.	58	51	48
O=C(Nc1ccc(OC(F)(F)F)cc1)Nc1cccnc1	.	.	.	.	.	/	/
O=C(COc1cccc(Cl)c1)Nc1ccc2c(c1)CCC2	.	.	.	.	.	/	/
CCOc1ccc(OCCC(=O)N(CC)CC(=O)NCc2cccs2)cc1	.	.	.	.	.	/	/
Cc1ccc(N(C)S(=O)(=O)c2cccc(C(=O)NC3CC(C)(C)NC(C)(C)C3)c2)cc1	.	.	.	.	.	/	/
COc1ccc(/C=C2\SC(=S)N(CCC(=O)N3CCCCC3)C2=O)cc1	.	.	.	.	64	46	90
O=C(CNC(=O)c1ccco1)Nc1ccncc1	.	.	.	.	.	/	/
Cc1cc(NC(=O)c2ccc(NC(=O)c3cccs3)cc2)no1	.	.	.	.	.	/	/
CCCCCCN1C[C@@H](n2cc(C3CC3)nn2)[C@H](O)C[C@@H]1c1ccccc1	/	/	/	.	/	/	/
CN(Cc1ccccc1)C(=O)c1ccc(NC(=O)C2CCN(C(=O)OC(C)(C)C)CC2)cc1	.	.	.	.	75.8	58.5	.
O=C(NCc1ccccc1)C1=C[C@H](c2csc3ccccc23)C[C@H](OCc2ccc(CO)cc2)O1	.	.	.	.	54	.	59
CC(C)(C)c1ccc2c(c1)OC(C(=O)N/N=C/c1ccc([N+](=O)[O-])o1)CO2 (stereo not given)	.	.	.	.	.	/	/
Cc1ccc(C(=O)Nc2nc(-c3ccccn3)cs2)s1	.	.	.	.	57.8	75.5	.
CCc1c(C(=O)c2ccc(Cl)cc2)oc2c(C)c3oc(=O)cc(C)c3cc12	.	.	.	/	59	.	/
COC(=O)C1=C(C)N(CC2CC2)C(=NCc2cccc(C(F)(F)F)c2)N[C@H]1c1ccccc1	.	.	.	.	53.5	.	/
OCCN1CCN(CC/C=C2/c3ccccc3Sc3ccc(Cl)cc32)CC1	.	.	.	.	61	.	/
Cc1cccc2c1c(N=NC(N)=S)c(O)n2C1OC(CO)C(O)C(O)C1O (stereo not given)	.	.	.	.	.	/	/
O=C(c1ccc(OCCN2CCCCC2)cc1)c1c(-c2ccc(O)cc2)sc2cc(O)ccc12	.	.	.	.	65.2	.	/
CCOC(=O)CCc1nc2ccccc2[nH]1	.	.	.	.	.	/	/
SMILES	Jurkat NFkB inh	Gli-Sufu antag	697 NFkB inh	Shn3 3UTR inh	Mdm2 MdmX PPI	Mdm2-MdmX conf	Full FLuc ctr
COC(=O)Cc1ccc(OC(=O)c2cccc(S(=O)(=O)N3CCN(C)CC3)c2)cc1	.	.	.	.	.	/	/
COc1ccc(-c2nn(-c3ccccc3)cc2/C=C2/SC(=S)N(Cc3ccco3)C2=O)c(C)c1	.	.	.	.	58.7	.	/
Cc1nn(C(C)C(=O)NCCCc2ccccc2)c(=O)c2nn(-c3ccccc3)c(C)c12 (stereo not given)	.	.	.	.	.	/	/
CCc1ccc(Nc2ncc3c(n2)CC(c2ccc(OC)cc2)CC3=O)cc1 (stereo not given)	.	.	.	.	.	/	/
O=[N+]([O-])c1c(NCCCO)cc(Sc2nc3ccccc3s2)c2nonc12	.	.	.	90	99	56	.
COc1cccc(Nc2nc(NCCO)c3ccccc3n2)c1	.	.	.	.	65	62	.
N#Cc1c([N+](=O)[O-])cc([N+](=O)[O-])cc1S(=O)(=O)Cc1ccccc1	.	.	.	95	98	96	.
NC(=O)c1sc2nc3c(c(-c4ccco4)c2c1N)CCCC3	.	.	.	.	61	67	37
CC(=O)Nc1ccc2c(c1)C(=O)c1ccc(Cl)cc1-2	/	.	/	.	/	/	/
O=c1ccn([C@@H]2O[C@H](CNCc3ccc(-n4cccn4)cc3)[C@@H](O)[C@H]2O)c(=O)[nH]1	/	.	/	.	/	/	/
Cc1ccc2c(C(=O)CCl)c(C)[nH]c2c1	.	.	.	.	91.8	77.0	60.0
CN(CC(=O)Nc1ccc(Cl)cc1)C(=O)CCc1nc2sc3c(c2c(=O)[nH]1)CCCC3	.	.	.	.	86	50	96
CN1CC(=O)N(CC(=O)Nc2ccc(OCc3ccccc3)cc2)C1=O	.	.	.	.	.	/	/
CCOC(=O)N1CCN(C(=O)CCN2C(=O)/C(=C\c3cccc(OC)c3)SC2=S)CC1	.	.	.	.	60	.	46
COc1ccc(-c2cc(-c3ccc(F)cc3)nc(N3CCN(C)CC3)n2)cc1	.	.	.	.	79	.	/
O=c1[nH]c(CN2CCN(c3ccccc3O)CC2)nc2scc(-c3ccccc3Cl)c12	.	.	.	.	.	/	/
N/C(=N\O)c1ccc(Cl)cc1Cl	.	.	.	.	.	/	/
O=C(COc1ccc(C(=O)c2ccc(F)cc2)cc1)NCc1ccc(F)cc1	.	.	.	.	.	/	/
O=C(Nc1ccc(OC(F)F)cc1)c1ccccn1	.	.	.	.	.	/	/
CC1CCCCN1C(=O)c1ccc(C(=O)c2ccccc2)cc1 (stereo not given)	.	.	.	.	.	/	/
CC(C)NC(=S)N=Nc1c(O)[nH]c2ccc(C(C)C)cc12	.	.	.	.	54.9	.	51.4
